Measurements reported in PubChem BioAssay AID608 (Sanford-Burnham Center for Chemical Genomics, 2007).
Screen size: about 3,800 compounds; about 50 (1%) were called active. How the calls were made is not given here. The list shows a part of the results. Where a call stands in place of a potency, no number is given. Potency and affinity values are given separately.

What follows are compounds tested against Peptidyl-prolyl cis-trans isomerase FKBP1A (Homo sapiens) (UniProt P62942) (assay: small-molecule binding to FKBP12 – biophysical, NMR detection (AID 608)). Settings: purified FKBP12.
Peptidyl-prolyl cis-trans isomerase FKBP1A (Homo sapiens), sequence (P62942 whole entry, looked up): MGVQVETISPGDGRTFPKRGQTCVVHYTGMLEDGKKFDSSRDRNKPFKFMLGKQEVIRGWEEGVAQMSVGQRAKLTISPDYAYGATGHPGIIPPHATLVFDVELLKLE

Structure (SMILES) | outcome
O=C(Nc1ccc(OCC(=O)N2CCOCC2)cc1)c1cccnc1 | inactive
